# Source: PMC4552634, “A New Set of Chemical Starting Points with Plasmodium falciparum Transmission-Blocking Potential for Antimalarial Drug Discovery” (PLoS ONE, 2015)
# Read-outs that look alike come from different tables or passages of the source. Screen size: about 13,000 compounds; about 3,200 (25%) showed an effect of 50% or more. The list shows a part of the results.
# System: P. falciparum stage V gametocytes
# Set-up: BacTiter-Glo ATP luminescence viability of purified stage V gametocytes in 384-well plates, per cent inhibition versus DMSO
# Conditions: 48 h, 5 µM, inhibitor
SMILES,% Inhibition [%],% Inhibition (% Inhibition) [%]
COc1ccc2ncc(F)c([C@@H](O)CN3CCC(NCc4cc5c(cn4)OCS5)CC3)c2c1 [TCMDC-135862],14.45,–
O=C(Cc1ccc(Cl)cc1)Nc1cc(Cl)ccc1Cn1cnc(N2CCNCC2)cc1=O [TCMDC-134317],-8.964,–
CCNc1cc(C)nc(Nc2ccc(NC(=O)c3ccc(OC)c(OC)c3)cc2)n1 [TCMDC-124987],8.373,–
COc1ccccc1-c1csc(C(=O)NC2CCCCN(Cc3ccc(C(C)(C)C)cc3)C2)c1 (stereo not shown) [TCMDC-134516],70.05,–
Cc1cc(N2CCCC2)nc(Nc2ccc(NC(=O)c3ccc4c(c3)OCO4)cc2)n1 [TCMDC-124955],-35.01,–
CC(=O)N(Cc1nc(-c2cc(C(F)(F)F)cc(C(F)(F)F)c2)cs1)c1c(C)cccc1C [TCMDC-135641],20.05,–
CN(C)CCN(C)Cc1cccc(-c2cccc(NC(=O)c3cccc(C#N)c3)c2)c1 [TCMDC-133360],6.032,–
CCN(CC)CCN(Cc1ccc(-c2ccc(C(F)(F)F)cc2)cc1)C(=O)Cn1c(CCc2ccccc2F)nc(=O)c2ccccc21 [TCMDC-141012],52.86,–
CCN(CC)CCN(Cc1ccc(-c2ccc(C(F)(F)F)cc2)cc1)C(=O)Cn1c(CCc2cccc(F)c2F)cc(=O)c(C)c1C [TCMDC-141148],40.01,–
CN(C)CCN(C)Cc1cccc(-c2ccc3c(Nc4ccc(F)cc4Cl)ccnc3c2)c1 [TCMDC-138416],87.2,–
CCCC(CNCc1cccc(OCC)c1)CNc1cc(=O)c2ccccc2[nH]1 (stereo not shown) [TCMDC-139432],35.2,–
COc1cc(NC(=O)/C=C/c2cccc3ccoc23)ccc1OCCN(C(C)C)C(C)C [TCMDC-139958],3.846,–
COc1cc2nc(N3CCC(CNC(=O)c4ccc(-c5ccc(C(=O)N(C)C)cc5OCCN(C)C)cc4)CC3)nc(N)c2cc1OC [TCMDC-138760],100.1,–
CNCCNCc1cccc(-c2ccc(-c3nc4ccccc4[nH]3)cc2)c1 [TCMDC-132839],24.41,–
CCCCCCCCCCNCC(O)c1ccc(O)c(C(=O)OC)c1 (stereo not drawn) [TCMDC-132043],1.141,–
CCCc1nc2c(N3CC(NC(=O)/C=C/c4ccccc4)C3)cccc2n1C1CC1 [TCMDC-134613],8.32,–
CCCNC(=O)c1cncc(-c2ccc(CNCCCc3ccccc3)cc2)c1 [TCMDC-134248],11.91,–
CS(=O)(=O)c1ccc(CNCc2ccc(-c3ccc(-c4nc5cc(C(F)(F)F)ccc5[nH]4)cc3)cc2)cc1.O=C(O)C(F)(F)F [TCMDC-132901],-22.07,–
CCCCCN1CCC(CNS(=O)(=O)c2ccc(C(=O)Nc3cccc(C(F)(F)F)c3)cc2)CC1 [TCMDC-132775],-3.109,–
Cc1ccc(-c2nc3cc(NC(=O)c4ccc([N+](=O)[O-])o4)ccc3o2)cc1Cl [TCMDC-123657],94.01,–
O=C(Nc1ccc(CN2CCOCC2)cc1)c1ccc(-c2ccc(Br)cc2)o1 [TCMDC-123781],-11.97,–
CCCNc1nc(NCc2c(C)cccc2C)nc(NC(C)(C)C)n1 [TCMDC-133383],61.71,–

SMILES,% Inhibition [%],% Inhibition (% Inhibition) [%]
COc1ccc2ncc(F)c(CCN3CC(O)C(CNCc4nc5c(cc4Cl)OCC(=O)N5)C3)c2n1 (stereo not shown) [TCMDC-136031],–,24.96
CCOc1ccc(Br)cc1/C=C/C(=O)Nc1ccc(C2CCN(C)CC2)cc1 [TCMDC-134194],61.62,–
CCC(Cc1ccccc1)c1cc(O)c(Cc2ccc(-c3ccccc3)cc2)c(=O)o1 (stereo not drawn) [TCMDC-140730],-3.123,–
Cc1cccc(C(=O)Nc2ccnc(N3CCC(N(C)Cc4cccc(C#N)c4)CC3)c2)c1 [TCMDC-134973],-4.566,–
O=C(N[C@@H](CC1CCCCC1)C(=O)NCCc1ccc(Cl)c(Cl)c1)c1ccc(O)c(-c2ccc(Cl)c(Cl)c2)c1 [TCMDC-140874],30.89,–
COc1cccc(NC(=O)c2cc([N+](=O)[O-])ccc2NC(=O)CN2CCc3ccccc3C2)c1 [TCMDC-123678],69.57,–
Cc1cc(S(=O)(=O)N2CCCCC(c3ccc(C(F)(F)F)cc3)=N2)c(Cl)cc1Cl [TCMDC-134540],-43.69,–
O=C(NCCc1cccc(F)c1)c1ccc(N2CCN(c3ccncc3)CC2)cn1 [TCMDC-135153],19.99,–
Cn1cncc1CCN(Cc1ccc(-c2ccc(C(F)(F)F)cc2)cc1)C(=O)Cn1c(CCc2cccc(F)c2F)cc(=O)c2cccnc21 [TCMDC-141455],99.09,–
CC(C)c1cccc(OCC2CCN(c3ncc(C(=O)Nc4ccccc4)cc3Cl)CC2)c1 [TCMDC-134262],5.5,–
O=C(Nc1ccc(-c2nc3ccccc3[nH]2)cc1)C1CCCN(C2CCC2)C1 (stereo not shown) [TCMDC-124687],-67.58,–
COc1cc2nc(N3CCC(CNC(=O)c4ccc(C(C)=O)cc4)CC3)nc(N)c2cc1OC.O=C(O)C(F)(F)F [TCMDC-138210],69.3,–
CC(C)C1C(O)=C(c2ccc3ccccc3c2)C(=O)N1CC1CCCCC1 (stereo not drawn) [TCMDC-141719],18.57,–
CC(C)Cn1c(Sc2ccc(C#N)c([N+](=O)[O-])c2)nnc1-c1ccc(N(C)C)cc1 [TCMDC-135612],35.05,–
CCOC(=O)N1CCN(CCCCCNc2cc(C)nc(/N=C(\N)Nc3ccc(Cl)cc3)n2)CC1 [TCMDC-138013],60.55,–
CCn1cnc2c(Nc3cccc([N+](=O)[O-])c3)nc(N3CCC(N4CCCCC4)CC3)nc21 [TCMDC-124437],69.16,–
CO/C(=C\C=C\c1cc2cc(Cl)c(Cl)cc2[nH]1)C(=O)NCCCNCCN(C)c1ccccc1 [TCMDC-139496],56.16,–
Cc1cc(N2CCCN(CC3CCCCC3)CC2)nc(Nc2ccc(Br)cc2)n1 [TCMDC-137133],-10.88,–
O=C(NC(=O)c1ccccc1)NC1CCN(c2ccnc3cc(Cl)ccc23)C1 (stereo not drawn) [TCMDC-133403],-14.2,–
CC(=O)N(C)c1ccc(C(=O)Nc2cccc(-c3cccc(-c4nc5c(C)cccc5[nH]4)c3)c2)cc1 [TCMDC-136850],-24.43,–
CC(=O)c1ccc2cc(C(=O)NC3CCC(CCN4CCc5ccc(-c6noc(C)n6)cc5CC4)CC3)[nH]c2c1 (stereo not drawn) [TCMDC-140072],-66.89,–
